Screening data deposited in PubChem BioAssay by National Center for Advancing Translational Sciences (NCATS).
Most compounds without a hit are left out; they make up all but 21% or so of the library.
Pf growth 48h: P. falciparum growth inhibition at 48 hours (one generation); P. falciparum luciferase growth in erythrocytes, 48 h; Potency, µM (series often up to 28.7 µM), for inactives: top-dose activity change, negative = inhibition, usual class: inhibitors; 310,000 tested, 5.9% active; AID 504832; also: potency is read from the fitted curve at half-maximal effect; % is scaled to controls: 0 for no effect and ±100 for the full control effect
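Luminescence readout; reporter = integrated firefly luciferase in P. falciparum. RBC culture at 2% hematocrit, 0.1% parasitemia final, 37 C/5% CO2; decreased signal taken as growth inhibition.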
Pf growth 96h: P. falciparum growth inhibition at 96 hour, primary screen for plastid delayed-death inhibitors | Potency, µM (series often up to 28.7 µM), inactives show at the highest dose activity change, negative = inhibition, hits mostly inhibitors | P. falciparum luciferase reporter growth, 96 h | 320,000 tested, 6.9% active; also: potency is read from the fitted curve at half-maximal effect; % is scaled to controls: 0 for no effect and ±100 for the full control effect
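Two parasite generations (96 h, 37 C, 5% CO2) of compound exposure in infected erythrocytes (0.05% parasitemia, 2% hematocrit). Luciferase-reporter P. falciparum; decreased luminescence indicates inhibited growth, aimed at apicoplast-acting delayed death.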
NS1 function inh: inhibitors of influenza NS1 protein function; Potency, µM (titrated, usually from 46.1 µM), without a hit: at the highest dose activity, positive = more growth; 270,000 tested, 0.4% active; calls by dose curve; also: potency is read from the fitted curve at half-maximal effect; actives are rising curves; nearly all actives have a fitted effect of over 50% in size
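Recovery from NS1-induced slow growth read by OD600 in budding yeast switched to galactose assay medium (pH 6.0, -URA) at 1:100 dilution. Compound 23 nl per well; the matching strain lacking NS1 serves as control.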
Shiga inhibitor: blocks Shiga toxin action in Vero cells | AID 2315 | Vero cells, Shiga toxin protein synthesis inhibition reporter | inhibition, % at 38.7 µM | 290,000 tested, 9.2% active; in the data active = inhibition mostly above about 28%, no sharp cut-off; inactive = mostly below about 43%; also: 0% is about no effect
Cycloheximide cs: counter-screen for Shiga toxin inhibitors: cycloheximide protein synthesis inhibition | cell reporter, cycloheximide protein synthesis inhibition counterscreen | max response, % | 300,000 tested, 12% active | AID 2314; in the data active = max response mostly above about 13%, no sharp cut-off; inactive = mostly below about 14%; also: read at 38.3 µM for the half of the compounds with a filed dose; 0% is about no effect
Giardia FBPA inh: blocks Giardia fructose-bisphosphate aldolase activity; A8B2U2; purified Giardia FBPA; Potency, µM (series often up to 59.6 µM), for the others: top-dose activity, negative = inhibition, most hits filed as inhibitors; 290,000 tested, 0.71% active; AID 2451; also: potency is read from the fitted curve at half-maximal effect; % is scaled to controls: 0 for no effect and ±100 for the full control effect; nearly all actives have a fitted effect of over 55% in size
Target sequence (A8B2U2 whole entry, looked up): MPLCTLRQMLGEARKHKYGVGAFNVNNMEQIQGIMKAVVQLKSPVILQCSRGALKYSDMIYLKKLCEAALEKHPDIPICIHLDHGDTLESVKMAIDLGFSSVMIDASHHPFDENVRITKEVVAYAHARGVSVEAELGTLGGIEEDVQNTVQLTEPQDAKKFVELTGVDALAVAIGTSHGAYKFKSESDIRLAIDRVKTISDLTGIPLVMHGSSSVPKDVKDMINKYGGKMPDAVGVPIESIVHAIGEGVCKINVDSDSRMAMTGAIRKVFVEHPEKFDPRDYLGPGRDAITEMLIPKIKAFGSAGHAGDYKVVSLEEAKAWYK
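40 nM FBPA preincubated 10 min at RT with compound (up to 57.5 uM final), then substrate plus GAPDH/TPI/NAD/arsenate coupling and diaphorase/resazurin added. Fluorescence read after 20 min at RT, 525/598 nm.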
An asterisk follows results filed as active; i = inactive; u = inconclusive; x = no result shown; + = active, no number; [ ] = dose if it differs, or a comment. Unless noted, calls follow the shape of the dose curve; as a rule, active = well fitted curve in the direction sought with a large enough effect; inconclusive = small, poorly fitted or top-dose-only effect, or another doubt; inactive = no such curve, though single readings can be large; an effect the other way counts as inactive or inconclusive.

SMILES | Pf growth 48h | Pf growth 96h | NS1 function inh | Shiga inhibitor | Cycloheximide cs | Giardia FBPA inh
COC(=O)c1sccc1NC(=O)Nc1ccccc1F | 60% | 9.3µM* | -6% | 11 | -3 | -14%
CCc1ccc(S(=O)(=O)NC2CC(C)(C)NC(C)(C)C2)cc1 | 2% | 24% | -1% | -9 | -2 | -3%
CCN(Cc1cc2ccccc2[nH]c1=O)C(=O)C1CCCCC1 | -12% | 9% | -7% | -3 | -3 | 2%
Cc1ccc(NC(=O)C2CCN(C(=O)NC3CCCCC3)CC2)cc1Cl | 5% | 151% | 1% | 14 | -2 | 2%
O=C(NCCCNC(=O)c1ccc(Cl)cc1Cl)c1ccco1 | -16% | 14% | 5% | 3 | 3 | -10%
COCCCNCCOCCOc1ccccc1-c1ccccc1 | -8% | u | u | -3 | -3 | -21%
COc1ccc(CCNC(=O)c2c[nH]c3ccc(F)cc3c2=O)cc1OC | 12µM* | 0% | 20% | x | -4 | 12%
CN1CCC[C@H](C(=O)OCC(=O)[C@]2(O)CC[C@@H]3[C@H]4CCC5=CC(=O)CC[C@@]5(C)[C@H]4[C@@H](O)C[C@]32C)C1 | x | x | -6% | x | x | x
Cc1sc2nc(CN3CCCC3)nc(N3CCN(S(=O)(=O)c4cccs4)CC3)c2c1C | u | u | 10% | -21 | -11 | 3%
CN(C)c1cccc(C(=O)Nc2ccc3nc4n(c(=O)c3c2)CCCCC4)c1 | x | 15% | -14% | 53* | 24* | -8%
O=C1C(c2ccnc3ccccc23)=C(O)c2ccccc21 | i | u | 1% | + | 47* | -3%
CC(C)NC(=O)CSc1nc2ccccc2n1CC(=O)N1CCc2ccccc21 | u | 13µM* | -21% | -7 | -1 | -7%
CCOC(=O)Cn1c(=NC(=O)c2cccs2)sc2cc(C(=O)OC)ccc21 | 99% | 59% | 29% | 72* | 44* | 5%
Cc1ccc(C(=O)NC2CCCCNC2=O)cc1C (stereo not given) | 63% | 109% | 4% | 64* | 38* | 4%
C/C(Cn1cnc([N+](=O)[O-])n1)=N\NC(=O)c1ccc(F)cc1 | -24% | u | 5% | 41* | 25* | -15%
O=C(Nc1ccc2c(c1)OCO2)c1ccc2nc[nH]c2c1 | x | 40% | 16% | 68* | 52* | -14%
CSc1ncnc2c1ncn2[C@@H]1O[C@@H](CO)[C@H](O)O[C@@H]1O | x | x | 6% | x | x | x
Cc1ccc(NC(=S)N2CCC(c3ccccc3)C2)c(Cl)c1 (stereo not given) | i | 6% | x | 72* | 19 | 1%
Cc1cc(C)cc(C(=O)NCCCc2ccccc2)c1 | 46% | 0% | -7% | 11 | 21 | 3%
CCN(CC(=O)Nc1ccc(NC(C)=O)cc1)C(=O)c1cccc(-n2cccc2)c1 | -1% | -9% | x | x | x | x
O=C(O)c1ccc(-c2nnn(Cc3ccccc3F)n2)cc1 | 50% | 39% | -41% | 19 | -2 | 23%
NNC(=O)c1[nH]c(-c2ccccc2)cc1-c1ccccc1 | u | u | u | -11 | -2 | 13%
CCN(CC(=O)NCc1ccc(F)cc1)C(=O)/C=C/c1cc(OC)ccc1OC | 4% | 19% | 16% | -4 | 4 | -3%
COc1ccc(CCNC(=O)C2c3ccccc3C(=O)N2CCC(C)C)cc1OC (stereo not given) | -12% | 8.3µM* | -1% | 4 | 6 | -12%
COc1cccc(-n2c(N)c(C#N)c3ccc([N+](=O)[O-])cc3c2=O)c1 | -46% | -99% | 16% | -14 | -1 | 1%
SMILES | Pf growth 48h | Pf growth 96h | NS1 function inh | Shiga inhibitor | Cycloheximide cs | Giardia FBPA inh
O=C(NCCc1ccccc1)c1cnc2ccccn2c1=O | 325% | 453% | -5% | 57* | 41* | 7%
O=C(Nc1nccs1)c1cccc(NC(=O)C(F)(F)F)c1 | 81% | 88% | -4% | 73* | 18* | -3%
CCN(C(=O)c1cc(S(=O)(=O)N2CCCCC2)c[nH]1)c1ccc(OC)cc1 | -2% | -22% | 6% | -1 | -3 | 0%
CC(C)CNC(=S)N1CCC(Cc2ccccc2)CC1 | u | 15µM* | -84% | 2 | -1 | 3%
CC1CCN(C(=O)CN2C(=O)C(C)(C)Oc3ccc(C(=O)NC(C)C)cc32)CC1 | 22% | 25% | 0% | -7 | 1 | 4%
Nc1nc2c(s1)CCc1ccccc1-2 | x | 56% | -66% | 38* | 21* | -20%
O=C(Cn1nc(C(=O)O)c2ccccc2c1=O)c1c[nH]c2ccccc12 | -10% | -13% | 1% | 35* | 9.4* | 0%
COc1cc(OC)cc(C(=O)NNC(=O)c2cc(S(=O)(=O)N3CCOCC3)ccc2F)c1 | -10% | u | x | x | x | x
O=C(Nc1nnc(C23CC4CC(CC(C4)C2)C3)s1)c1ccco1 | 200% | -30% | 0% | 53* | 35* | -28%
CCCOc1ccc(Cn2c(=O)oc3ccc(C)cc32)cc1 | 7% | u | -1% | 10 | 9 | x
COc1ccc(NC(=O)NN2CCN(C)CC2)cc1OC | 32% | 29% | 4% | 21* | 27* | x
O=C(NCCCN1CCOCC1)c1cc(-c2ccc(O)cc2)on1 | 2% | -22% | 6% | 19 | 2 | 0%
Cc1cc(/C=C(/C#N)c2nc3ccccc3[nH]2)c(C)n1-c1cccc([N+](=O)[O-])c1 | x | 2.3µM* | -10% | 37* | 32* | -6%
CCc1ccc(C(=O)COC(=O)c2cncc(Br)c2)cc1 | 17µM* | 52% | x | 33 | 40* | 2%
O=C(NCc1ccccc1Cl)c1ccc(S(=O)(=O)NCc2ccco2)cc1 | 50% | 60% | x | x | x | x
Cc1cccc(N/C=C(\[N+](=O)[O-])S(=O)(=O)c2ccccc2)c1C | 12µM* | 24% | x | -2 | 2 | -7%
CCOC(=O)C1(N(CC)CC)Sc2cc(C)ccc2NC1=O (stereo not given) | u | 5.9µM* | -25% | -3 | -4 | x
Cc1ccc(CN2C(=O)CCC2C(=O)NCCc2ccccc2)cc1 (stereo not given) | -1%[0.00184 µM] | 3% | 2% | -10 | -2 | 11%
CSCC(=O)Nc1ccc(F)c(Cl)c1 | -1% | -10% | -3% | 23 | -1 | 1%
CCN1C(=O)[C@H]2[C@@H](c3ccc(OC)cc3)N3C(=O)CN(CCOC)C(=O)[C@@]3(C)[C@H]2C1=O | 14% | -4% | -6% | -7 | -1 | -6%
CC1=NN(C(=O)c2ccc(Cn3ccc([N+](=O)[O-])n3)cc2)C(O)(C(F)(F)F)C1 (stereo not given) | -6% | -1% | -7% | 14 | 1 | 1%
Cc1cccc(N2CCN(C(=O)CCNS(=O)(=O)c3ccc4c(c3)CCC(=O)N4)CC2)c1C | u | u | -7% | 12 | -3 | -12%
c1ccc(CSc2ncccn2)cc1 | 10% | 4% | 3% | 6 | 19* | 0%
COc1cccc(CSc2nc3cc4c(cc3cc2C)OCCO4)c1 | -8% | 5.9µM* | 9% | -4 | 1 | 6%
CCN(Cc1cc2ccccc2[nH]c1=O)C(=O)C(C)C | -2% | 0.93µM* | 3% | -21 | -3 | 14%
